From PubChem BioAssay (NCATS)
Records with an inconclusive call do not appear. The source made the active and inactive calls. Calls follow the shape of the dose curve; as a rule, active = well fitted inhibition curve with a large enough effect; inconclusive = small, poorly fitted or top-dose-only effect; inactive = flat fitted curve, though single readings scatter.

experiment: High Content Imaging Cell-Based qHTS for Inhibitors of the mTORC1 Signaling Pathway in MEF (Tsc2-/-, p53-/-) Cells (AID 2666); conditions: series mostly up to 38.3 µM
How it was run: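 Phospho-rpS6 (Ser235/236) immunofluorescence, normalized and scored as % positive cells using rapamycin and DMSO controls, was read in empty-vector Tsc2-/-, p53-/- MEFs after 24 h compound exposure at 37 C; propidium iodide counted cells.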

Row | SMILES | outcome
1 | O=c1[nH]c2cc(Cl)c(Cl)cc2[nH]c1=O | inactive
2 | Oc1ccc(C2CNCc3sccc32)cc1O (stereo not given) | inactive
3 | O=S(=O)(c1cccc2c(I)cccc12)N1CCCNCC1 | inactive
4 | C=CC(N)CCC(=O)O (stereo not given) | inactive
5 | O=C(c1cc(O)c(O)c([N+](=O)[O-])c1)c1ccccc1F | inactive
6 | NC(CCCP(=O)(O)O)C(=O)O (stereo not given) | inactive
7 | Fc1cccc(/C=N/N=C/c2cccc(F)c2)c1 | inactive
8 | Cn1c(=O)c2[nH]c(-c3ccccc3)nc2n(C)c1=O | inactive
9 | CN1C2CCC1CC(OC(=O)C(O)c1ccccc1)C2 (stereo not given) | inactive
10 | CCCCCCCCCCCCCCCCCC(=O)NCC(COP(=O)([O-])OCC[N+](C)(C)C)OCC (stereo not given) | inactive
11 | COc1cc2nc(N3CCN(C(=O)OCc4ccccc4)C(C(=O)NC(C)(C)C)C3)nc(N)c2cc1OC (stereo not given) | inactive
12 | O=C(O)c1cc(=O)c2c(Cl)cc(Cl)cc2[nH]1 | inactive
13 | NCCSSCCN | inactive
14 | CCCN(CC1CC1)c1nc(C)nc(Nc2c(Cl)cc(Cl)cc2Cl)c1Cl | inactive
15 | OC[C@H]1O[C@@H](n2cnc3c(NC4CCCCC4)ncnc32)[C@H](O)[C@@H]1O | inactive
16 | CN1CCC[C@H]1c1cccnc1 | inactive
17 | COc1cccc(OC)c1OCCNCC1COc2ccccc2O1 (stereo not given) | inactive
18 | COc1cc(C(O)CO)ccc1OS(=O)(=O)O (stereo not given) | inactive
19 | N[C@@H](CC(=O)O)C(=O)O | inactive
20 | CN1CCc2cc(O)c(O)cc2C(c2ccccc2)C1 (stereo not given) | inactive
